Source: PubChem BioAssay (NCATS)
Active and inactive are the calls of the source. Calls follow the shape of the dose curve; as a rule, active = well fitted curve in the direction sought with a large enough effect; inconclusive = small, poorly fitted or top-dose-only effect, or another doubt; inactive = no such curve, though single readings can be large or run the other way.

Target: Hexokinase-4 (Homo sapiens) + Glucokinase regulatory protein (Homo sapiens) (UniProt P35557+Q14397)
Assay: qHTS assay for inhibitors of recombinant human GCK-GKRP interaction: HTRF assay (AID 743207)
Settings: recombinant GCK-GKRP HTRF binding, 60 min; series mostly up to 57.5 µM
Source text: Glucokinase (GCK) is a glucose sensor in hepatocytes and pancreatic beta-cells. Hepatic GCK is regulated by glucokinase regulatory protein (GKRP), which is predominantly localized to the liver. GKRP binds to GCK inhibiting its activity in the fasting state while in the presence of glucose the GKRP is displaced. There is an additional layer of regulation by fructose 1-phosphate and fructose 6-phosphate, which inhibit and enhance the GCK-GKRP interaction, respectively. GCK plays a role in glucose homeostasis and there is an interest in the development of strategies to activate GCK to lower blood glucose levels in type 2 diabetes. To date the majority of effort has focused on direct activation of GCK and the assays developed herein look to activate GCK by inhibiting its binding to GKRP. A compound that inhibits the interaction of GCK with GKRP could be important for the treatment of diabetes and can also be used as a tool compound to further elucidate GCK-GKRP biology. To that end, we have developed an HTS biochemical assay using HTRF technology for to interrogate the GCK-GKRP interaction. This assay was screened against a small compound library to look for modulators of activity.
3 uL of 5 nM GST-GCK and 5 nM FLAG-GKRP proteins with 2 uM S6P (columns 1-2, 4-48; Millipore, Billerica, MA) are dispensed into Greiner, white solid-bottom 1536-well assay plates; columns 3 receive buffer without GCK as a control for maximum inhibition. Buffer contains 2 mM MgCl2, 25 mM KCl, 25 mM Hepes, 1 mM DTT, 0.1% Tween 20 and 0.025% BSA and the pH was adjusted to 7.1. Compounds (23 nL) are then transferred via Kalypsys pin tool equipped with 1536-pin array (10 nL slotted pins, V&P Scientific, San Diego, CA). The library compounds are in columns 5-48 and columns 1-4 serve as controls with DMSO in columns 1 and 3 and 26 mM 1:1.5 fold serial of gluckokinase activator (GKA-EMD) in column 2 and 26 mM of the glucokinase activator (GKA-EMD) in column 4. Following addition of compound, 1 uL of detection antibodies (anti-Flag XL 665 and anti-GST K in reconstitution buffer from Cisbio, Bedford, MA; 0.7 ng/well and 0.0945 ng/well, respectively) is added, and the mixture is allowed to equilibrate for 60 minutes at room temperature. Data are normalized to DMSO-treated control columns with (maximum signal) and without (minimum signal) enzyme. Plates were read on an Envision plate reader (PerkinElmer, Shelton, CT, USA) with excitation at 320 nm and dual-wavelength detection at the Fret donor wavelength (615 nm) and the FRET acceptor wavelength (665 nm).

Hexokinase-4 (Homo sapiens) + Glucokinase regulatory protein (Homo sapiens), sequence (P35557 whole entry, looked up): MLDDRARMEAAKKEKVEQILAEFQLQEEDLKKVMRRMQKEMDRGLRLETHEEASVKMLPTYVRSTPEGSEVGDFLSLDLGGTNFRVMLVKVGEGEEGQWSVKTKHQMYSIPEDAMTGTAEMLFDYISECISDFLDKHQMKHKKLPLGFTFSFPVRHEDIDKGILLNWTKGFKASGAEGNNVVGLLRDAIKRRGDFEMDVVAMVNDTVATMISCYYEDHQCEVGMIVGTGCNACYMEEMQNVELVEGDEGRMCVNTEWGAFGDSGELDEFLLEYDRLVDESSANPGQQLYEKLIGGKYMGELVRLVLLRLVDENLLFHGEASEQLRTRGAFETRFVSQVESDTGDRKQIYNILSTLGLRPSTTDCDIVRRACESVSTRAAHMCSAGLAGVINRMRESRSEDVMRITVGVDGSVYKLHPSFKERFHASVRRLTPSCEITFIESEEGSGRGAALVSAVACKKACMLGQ
Hexokinase-4 (Homo sapiens) + Glucokinase regulatory protein (Homo sapiens), sequence (Q14397 whole entry, looked up): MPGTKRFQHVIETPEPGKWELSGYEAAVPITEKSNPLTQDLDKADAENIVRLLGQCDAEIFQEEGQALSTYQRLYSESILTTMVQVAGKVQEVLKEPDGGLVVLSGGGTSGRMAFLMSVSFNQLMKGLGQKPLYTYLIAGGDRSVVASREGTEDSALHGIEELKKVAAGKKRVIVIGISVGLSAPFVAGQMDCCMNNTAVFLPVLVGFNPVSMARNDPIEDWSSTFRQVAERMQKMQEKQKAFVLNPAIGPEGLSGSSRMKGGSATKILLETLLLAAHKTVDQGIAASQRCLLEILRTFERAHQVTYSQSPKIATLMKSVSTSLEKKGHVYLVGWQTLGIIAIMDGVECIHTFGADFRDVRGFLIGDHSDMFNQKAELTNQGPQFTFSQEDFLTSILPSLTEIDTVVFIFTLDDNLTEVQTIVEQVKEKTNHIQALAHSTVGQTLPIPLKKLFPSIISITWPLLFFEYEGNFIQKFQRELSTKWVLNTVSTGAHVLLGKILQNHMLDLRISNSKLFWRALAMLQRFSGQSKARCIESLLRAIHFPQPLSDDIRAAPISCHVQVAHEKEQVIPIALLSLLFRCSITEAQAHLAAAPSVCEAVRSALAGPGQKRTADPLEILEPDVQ

Structure (SMILES)	outcome
CC(N)c1cccc(Cl)c1Cl (stereo not given)	inactive
CN1CC[C@@]2(C)c3cc(OC(=O)Nc4ccccc4)ccc3N(C)[C@@H]12	inactive
CCCN1CCC[C@@H](c2cccc(O)c2)C1	inactive
NCCc1c[nH]c2ccc(C(N)=O)cc12	inactive
c1ccc2c(c1)[I+]c1ccccc1-2	inactive
C[N+](C)(C)CC#CCOC(=O)Nc1cccc(Cl)c1	inactive
COc1ccc(CNC(=O)/C=C/c2ccc3[nH]cc(CCN(C)C)c3c2)cc1	inactive
C/C(O)=C(\C#N)C(=O)Nc1cc(Br)ccc1Br	inactive
NC(=O)CI	inactive
CC(N)Cc1c[nH]c2ccc(O)cc12 (stereo not given)	inactive
CCCN(CCC)C1Cc2cc(OC)c(OC)cc2C1	inactive
O=C(O)c1cc[c]([Hg][Cl])cc1	inactive
C[C@@H]1[C@@H]2Cc3ccc(O)cc3[C@@]1(C)CCN2CC1CC1	inactive
C=CCN(C1=NCCN1)c1c(Cl)cccc1Cl	inactive
C[C@]12Cc3cn4c(nc3C=C1CCC1C2CC[C@@]2(C)[C@H]1CC[C@@]2(O)C#N)nc1ccccc14 (stereo not given in full)	inactive
CCCN(CCC)[C@H]1CCc2c(F)ccc(O)c2C1	inactive
NC(N)=NOCC[C@H](N)C(=O)O	inactive
N[C@@H](Cn1ccc(=O)[nH]c1=O)C(=O)O	inactive
CC12NC(Cc3ccccc31)c1ccccc12 (stereo not given)	inactive
NC(CCCCCP(=O)(O)O)C(=O)O (stereo not given)	inactive

Structure (SMILES)	outcome
NCCc1ccc(S(=O)(=O)F)cc1	inactive
CC(C)[C@@]1(NC(=O)[C@@H]2C[C@@H]3c4cccc5[nH]cc(c45)C[C@H]3N(C)C2)O[C@@]2(O)[C@@H]3CCCN3C(=O)[C@H](Cc3ccccc3)N2C1=O	inactive
c1ccc2cc(CC3=NCCN3)ccc2c1	inactive
CN(N=O)c1cc(O)ccc1O	inactive
N#CCCN	inactive
CC(C)CC(NP(=O)(O)O[C@@H]1O[C@@H](C)[C@H](O)[C@@H](O)[C@H]1O)C(=O)NC(Cc1c[nH]c2ccccc12)C(=O)O (stereo not given in full)	inactive
CC(N)[C@H](O)c1ccc(O)c(O)c1 (stereo not given in full)	inactive
CN1CCc2cc(O)cc3c2[C@H]1Cc1ccc(O)c(O)c1-3	inactive
O=[N+]([O-])c1cc(O)c(O)c([N+](=O)[O-])c1	inactive
COc1cc(CC(C)N)c(OC)cc1I (stereo not given)	inactive
NC(C(=O)O)c1cc(=O)[nH]o1 (stereo not given)	inactive
C=CCN1CC[C@]23c4c5ccc(O)c4O[C@@H]2/C(=N/N=C2\CC[C@@]4(O)C6Cc7ccc(O)c8c7[C@@]4(CCN6CC=C)[C@@H]2O8)CC[C@@]3(O)C1C5	inactive
Cc1[nH]c2ccc(O)cc2c1CCN	inactive
COc1ccc2c(c1)[C@@]13CCCC[C@H]1[C@@H](C2)NCC3	inactive
NC(N)=Nc1ccc2[nH]c3c(c2c1)C[C@@]1(O)[C@H]2Cc4ccc(O)c5c4[C@@]1(CCN2CC1CC1)[C@H]3O5	inactive
Cc1sc2ccccc2c1CC1=NCCN1	inactive
C[C@H](Cc1ccc2c(c1)OC(C(=O)O)(C(=O)O)O2)NC[C@H](O)c1cccc(Cl)c1	inactive
Oc1ccc2c3c1O[C@H]1c4oc5ccccc5c4C[C@@]4(O)C(C2)N(CC2CC2)CCC314 (stereo not given in full)	inactive
O=S1(=O)N(CCN2CC=C(c3c[nH]c4cc(F)ccc34)CC2)c2cccc3c2N1CCC3	inactive
C[Se]C[C@H](N)C(=O)O	inactive
